Measured values from PubChem BioAssay (Tox21).
Inconclusive results are not listed. Calls of active or inactive are those of the source. Calls follow the shape of the dose curve; as a rule, active = well fitted curve in the direction sought with a large enough effect in the repeat runs; inconclusive = weak or mixed curves; inactive = no such curve, though single readings can be large; an effect the other way counts as inactive or inconclusive.

Legend:
[1] = Caspase-3/7 induction in HepG2 cells by small molecules, qHTS assay (AID 1346978); also: nearly all actives have a fitted effect of over 15% in size
How it was run: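 Wild-type HepG2 cells (2,000/well) were settled 5 h at 37 C, 5% CO2, then exposed to compounds in DMSO for 17 h. Caspase-3/7 activity was read by luminescence 30 min after adding Caspase-Glo 3/7 reagent at room temperature.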

[2] = Caspase-3/7 induction in CHO-K1 cells by small molecules, qHTS cell viability counter screen (AID 1346979); also: nearly all actives have a fitted effect of over 35% in size; also: potency is read from the fitted curve at half-maximal effect
How it was run: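 Following a 5hr settling period, CHO-K1 cells at 1,500 per well received DMSO-dissolved compounds. Cell viability was quantified 16hr later by CellTiter-Fluor fluorescence, measured after 1hr with reagent at 37C.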

[3] = Caspase-3/7 induction in CHO-K1 cells by small molecules, qHTS assay (AID 1346980); also: nearly all actives have a fitted effect of over 15% in size
How it was run: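 Wild-type cells were seeded at 1,500 per well and settled 5 hr at 37 C, 5% CO2, then exposed to DMSO-dissolved compounds for 17 hr. Caspase-Glo 3/7 reagent was added, and luminescence was read after 30min at room temperature.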

[4] = Caspase-3/7 induction in HepG2 cells by small molecules, qHTS cell viability counter screen (AID 1346981); also: series mostly up to about 92 µM; nearly all actives have a fitted effect of over 30% in size
How it was run: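 The parent HepG2 line is plated at 2,000 cells per well and rested 5 hr before compound pinning from DMSO stocks. Following a 16-hr treatment at 37 C, a fluorogenic live-cell substrate (CellTiter-Fluor) reports viability after 1 hr.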

[5] = biological target: Cytochrome P450 2C19 (Homo sapiens) (UniProt P33261); assay: Cytochrome P450 Family 2 Subfamily C Member 19 (CYP2C19) small molecule antagonists: luciferase reporter qHTS assay (AID 1671197); also: nearly all actives have a fitted effect of over 65% in size; also: potency is read from the fitted curve at half-maximal effect
Cytochrome P450 2C19 (Homo sapiens), sequence (P33261 whole entry, looked up): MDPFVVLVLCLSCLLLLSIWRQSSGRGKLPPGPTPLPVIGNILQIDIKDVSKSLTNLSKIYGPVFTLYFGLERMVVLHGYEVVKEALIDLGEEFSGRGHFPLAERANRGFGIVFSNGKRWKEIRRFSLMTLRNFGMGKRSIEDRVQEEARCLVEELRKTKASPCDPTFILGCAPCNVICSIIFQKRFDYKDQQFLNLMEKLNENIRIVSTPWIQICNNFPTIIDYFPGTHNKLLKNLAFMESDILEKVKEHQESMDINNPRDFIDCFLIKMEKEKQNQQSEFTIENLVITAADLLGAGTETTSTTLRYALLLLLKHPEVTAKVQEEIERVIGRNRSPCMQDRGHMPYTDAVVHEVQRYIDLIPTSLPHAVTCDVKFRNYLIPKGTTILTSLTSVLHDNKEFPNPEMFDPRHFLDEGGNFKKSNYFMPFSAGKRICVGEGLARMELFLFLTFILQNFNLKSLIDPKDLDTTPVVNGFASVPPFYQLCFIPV
How it was run: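 Quantitative high-throughput screen of the Tox21 library using CYP2C19 with proluciferin substrate. Reaction: NADPH regeneration, 37C, 1 h, after 10 min compound preincubation at room temperature. Readout: luminescence.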

[6] = biological target: Cytochrome P450 2C9 (Homo sapiens) (UniProt P11712); assay: Cytochrome P450 Family 2 Subfamily C Member 9 (CYP2C9) small molecule antagonists: luciferase reporter qHTS assay (AID 1671198); also: nearly all actives have a fitted effect of over 50% in size; also: potency is read from the fitted curve at half-maximal effect
Cytochrome P450 2C9 (Homo sapiens), sequence (P11712 whole entry, looked up): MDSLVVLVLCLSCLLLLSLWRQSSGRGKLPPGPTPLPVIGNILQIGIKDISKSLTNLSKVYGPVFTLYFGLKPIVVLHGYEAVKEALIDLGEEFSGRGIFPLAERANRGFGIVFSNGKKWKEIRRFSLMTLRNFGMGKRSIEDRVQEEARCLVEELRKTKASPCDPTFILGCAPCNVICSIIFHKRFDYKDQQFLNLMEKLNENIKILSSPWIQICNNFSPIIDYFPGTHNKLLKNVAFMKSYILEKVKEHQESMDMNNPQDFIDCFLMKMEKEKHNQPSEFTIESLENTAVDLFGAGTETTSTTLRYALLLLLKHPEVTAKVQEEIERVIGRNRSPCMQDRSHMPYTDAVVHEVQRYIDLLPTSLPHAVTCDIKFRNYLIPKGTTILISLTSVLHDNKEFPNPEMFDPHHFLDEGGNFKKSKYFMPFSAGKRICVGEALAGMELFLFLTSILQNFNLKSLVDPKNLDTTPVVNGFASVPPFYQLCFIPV
How it was run: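 CYP2C9 activity was measured with a P450-Glo proluciferin substrate. Enzyme–substrate mix was held with compound for 10 min at room temperature, then NADPH regeneration solution was added for 1 h at 37C. Luciferin product was read as luminescence.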

[7] = biological target: Cytochrome P450 1A2 (Homo sapiens) (UniProt P05177); assay: Cytochrome P450 Family 1 Subfamily A Member 2 (CYP1A2) small molecule antagonists: luciferase reporter qHTS assay (AID 1671199); also: nearly all actives have a fitted effect of over 50% in size; also: potency is read from the fitted curve at half-maximal effect
Cytochrome P450 1A2 (Homo sapiens), sequence (P05177 whole entry, looked up): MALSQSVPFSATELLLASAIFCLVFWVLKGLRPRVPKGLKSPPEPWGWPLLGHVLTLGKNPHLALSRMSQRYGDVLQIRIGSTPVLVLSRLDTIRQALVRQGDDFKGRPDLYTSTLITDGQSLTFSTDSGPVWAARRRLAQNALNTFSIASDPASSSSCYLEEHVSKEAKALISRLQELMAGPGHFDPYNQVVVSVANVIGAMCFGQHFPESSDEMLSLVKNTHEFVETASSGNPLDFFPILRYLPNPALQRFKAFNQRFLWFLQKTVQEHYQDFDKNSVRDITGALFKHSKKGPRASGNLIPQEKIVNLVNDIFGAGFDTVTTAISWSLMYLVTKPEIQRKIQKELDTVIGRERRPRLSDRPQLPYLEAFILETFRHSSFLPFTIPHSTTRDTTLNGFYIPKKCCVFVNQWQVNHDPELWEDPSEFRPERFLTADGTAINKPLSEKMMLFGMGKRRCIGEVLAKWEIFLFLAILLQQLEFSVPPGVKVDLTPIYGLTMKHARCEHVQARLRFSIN
How it was run: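 Quantitative high-throughput format using the P450-Glo CYP1A2 system. Reaction initiated by NADPH regeneration solution, 1 h at room temperature, then stopped with detection reagent; luminescence measured 20 min later.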

[8] = biological target: Cytochrome P450 3A4 (Homo sapiens) (UniProt P08684); assay: Cytochrome P450 Family 3 Subfamily A Member 4 (CYP3A4) small molecule antagonists: luciferase reporter qHTS assay (AID 1671201); also: nearly all actives have a fitted effect of over 50% in size; also: potency is read from the fitted curve at half-maximal effect
Cytochrome P450 3A4 (Homo sapiens), sequence (P08684 whole entry, looked up): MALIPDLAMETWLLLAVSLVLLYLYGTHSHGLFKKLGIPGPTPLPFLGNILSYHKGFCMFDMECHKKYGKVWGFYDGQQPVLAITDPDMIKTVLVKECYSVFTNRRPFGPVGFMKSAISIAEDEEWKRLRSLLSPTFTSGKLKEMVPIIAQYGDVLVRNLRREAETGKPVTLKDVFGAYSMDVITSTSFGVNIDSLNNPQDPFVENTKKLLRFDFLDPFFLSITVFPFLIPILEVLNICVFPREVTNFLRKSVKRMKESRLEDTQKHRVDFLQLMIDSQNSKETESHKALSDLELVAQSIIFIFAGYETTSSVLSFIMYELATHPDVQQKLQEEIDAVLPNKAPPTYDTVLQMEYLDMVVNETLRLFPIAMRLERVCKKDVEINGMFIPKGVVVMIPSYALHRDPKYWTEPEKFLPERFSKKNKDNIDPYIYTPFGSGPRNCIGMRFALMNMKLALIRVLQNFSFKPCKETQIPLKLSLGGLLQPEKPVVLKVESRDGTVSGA
How it was run: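 CYP3A4 activity was followed with a P450-Glo proluciferin substrate. Test compounds in DMSO were preincubated 10 min; NADPH regeneration then ran 1 h, and light output was read 20 min after detection reagent.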

[9] = biological target: Nuclear receptor subfamily 1 group I member 2 (Homo sapiens) (UniProt O75469); assay: Human pregnane X receptor (PXR) small molecule agonists, qHTS assay (AID 1346982); also: nearly all actives have a fitted effect of over 35% in size; also: potency is read from the fitted curve at half-maximal effect
Nuclear receptor subfamily 1 group I member 2 (Homo sapiens), sequence (O75469 whole entry, looked up): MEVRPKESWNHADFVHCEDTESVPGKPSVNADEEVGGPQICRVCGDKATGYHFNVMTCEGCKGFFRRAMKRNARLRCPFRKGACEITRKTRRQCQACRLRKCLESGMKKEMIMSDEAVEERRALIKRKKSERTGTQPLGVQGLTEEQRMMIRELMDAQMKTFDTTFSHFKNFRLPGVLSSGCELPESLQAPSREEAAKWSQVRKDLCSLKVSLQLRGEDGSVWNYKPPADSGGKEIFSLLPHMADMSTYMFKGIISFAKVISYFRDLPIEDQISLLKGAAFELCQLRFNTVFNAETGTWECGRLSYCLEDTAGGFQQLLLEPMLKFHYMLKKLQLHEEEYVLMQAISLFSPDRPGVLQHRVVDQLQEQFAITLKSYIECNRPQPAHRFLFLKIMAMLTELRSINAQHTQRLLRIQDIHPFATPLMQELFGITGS
How it was run: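 After plating in 5% charcoal-stripped FBS and a 5 hr rest, PXR-Luc HepG2 cells received compounds in DMSO. Following 24 hr at 37 C, ONE-Glo was added and light output read.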

[10] = biological target: Nuclear receptor subfamily 1 group I member 2 (Rattus norvegicus) (UniProt Q9R1A7); assay: Rat pregnane X receptor (rPXR) activation by small molecules, qHTS assay (AID 1346983); settings: rPXR luciferase reporter cells, One-Glo luminescence, 24 h; max activation: stronger effect = higher value; also: nearly all actives have a fitted effect of over 20% in size
Nuclear receptor subfamily 1 group I member 2 (Rattus norvegicus), sequence (Q9R1A7 whole entry, looked up): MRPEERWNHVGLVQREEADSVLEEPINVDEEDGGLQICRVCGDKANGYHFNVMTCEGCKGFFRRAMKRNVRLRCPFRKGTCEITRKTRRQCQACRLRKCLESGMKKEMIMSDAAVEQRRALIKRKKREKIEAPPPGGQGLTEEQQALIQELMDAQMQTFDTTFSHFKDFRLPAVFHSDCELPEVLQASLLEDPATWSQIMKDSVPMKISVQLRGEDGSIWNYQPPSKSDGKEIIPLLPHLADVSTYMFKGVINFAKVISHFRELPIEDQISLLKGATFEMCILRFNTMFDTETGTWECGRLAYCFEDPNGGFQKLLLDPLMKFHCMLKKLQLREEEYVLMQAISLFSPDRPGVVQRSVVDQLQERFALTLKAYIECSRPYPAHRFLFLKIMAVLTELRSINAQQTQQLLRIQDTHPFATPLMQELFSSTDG
How it was run: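 Cell-based rPXR luciferase reporter assay, 2,000 cells per well, rested 5hr at 37 C before compound addition in DMSO, then 24 hr at 37 C. One-Glo reagent was added and luminescence read after 30 min at room temperature.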

[11] = biological target: Nuclear receptor subfamily 1 group I member 2 (Homo sapiens) (UniProt O75469); assay: CYP3A4 induction through human pregnane X receptor (PXR) by small molecules, qHTS assay (AID 1346984); also: nearly all actives have a fitted effect of over 40% in size; also: potency is read from the fitted curve at half-maximal effect
How it was run: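 Human PXR activation is tracked via CYP3A4 promoter-luciferase in DPX-2 (HepG2) cells. Compounds treat cells for 24hr at 37C, and luminescence is read after One-Glo.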

[12] = biological target: Nuclear receptor subfamily 1 group I member 2 (Homo sapiens) (UniProt O75469); assay: Human pregnane X receptor (PXR) activation by small molecules, qHTS assay (AID 1346985); also: nearly all actives have a fitted effect of over 40% in size
How it was run: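 DPX-2 cells (HepG2 co-transfected with a PXR response element and a CYP3A4-promoter luciferase construct) were seeded at 2,000 per well, rested 5 hr at 37C, then exposed to DMSO-dissolved compounds for 24 hr. Activation was read as luciferase luminescence.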

[13] = biological target: Cytochrome P450 2D6 (Homo sapiens) (UniProt P10635); assay: Cytochrome P450 Family 2 Subfamily D Member 6 (CYP2D6) small molecule antagonists: luciferase reporter qHTS assay (AID 1671196); also: nearly all actives have a fitted effect of over 50% in size; also: potency is read from the fitted curve at half-maximal effect
Cytochrome P450 2D6 (Homo sapiens), sequence (P10635 whole entry, looked up): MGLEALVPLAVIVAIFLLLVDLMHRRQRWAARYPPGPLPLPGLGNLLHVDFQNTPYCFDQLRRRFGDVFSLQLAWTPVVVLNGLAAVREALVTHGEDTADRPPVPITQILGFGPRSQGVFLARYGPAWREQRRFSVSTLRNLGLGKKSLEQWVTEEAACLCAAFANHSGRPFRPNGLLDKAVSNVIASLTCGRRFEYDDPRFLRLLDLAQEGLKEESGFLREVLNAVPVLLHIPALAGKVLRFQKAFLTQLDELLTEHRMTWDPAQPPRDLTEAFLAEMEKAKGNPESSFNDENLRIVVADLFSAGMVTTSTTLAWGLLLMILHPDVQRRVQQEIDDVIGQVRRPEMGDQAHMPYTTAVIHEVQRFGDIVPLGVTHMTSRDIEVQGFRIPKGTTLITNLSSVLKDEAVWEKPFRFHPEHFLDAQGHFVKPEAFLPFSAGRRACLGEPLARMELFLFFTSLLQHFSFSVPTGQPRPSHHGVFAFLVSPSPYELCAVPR
How it was run: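 Quantitative HTS of Tox21 chemicals against CYP2D6 using a luminescent proluciferin substrate. After NADPH addition, 1 h room-temperature reaction; luminescence recorded 20 min post detection reagent.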

[14] = biological target: Voltage-gated inwardly rectifying potassium channel KCNH2 (Homo sapiens) (UniProt Q12809); assay: Human Ether-a-go-go-Related Gene (hERG) channel small molecule antagonists: fluorescence cell-based qHTS assay (AID 1671200)
Voltage-gated inwardly rectifying potassium channel KCNH2 (Homo sapiens), sequence (Q12809 whole entry, looked up): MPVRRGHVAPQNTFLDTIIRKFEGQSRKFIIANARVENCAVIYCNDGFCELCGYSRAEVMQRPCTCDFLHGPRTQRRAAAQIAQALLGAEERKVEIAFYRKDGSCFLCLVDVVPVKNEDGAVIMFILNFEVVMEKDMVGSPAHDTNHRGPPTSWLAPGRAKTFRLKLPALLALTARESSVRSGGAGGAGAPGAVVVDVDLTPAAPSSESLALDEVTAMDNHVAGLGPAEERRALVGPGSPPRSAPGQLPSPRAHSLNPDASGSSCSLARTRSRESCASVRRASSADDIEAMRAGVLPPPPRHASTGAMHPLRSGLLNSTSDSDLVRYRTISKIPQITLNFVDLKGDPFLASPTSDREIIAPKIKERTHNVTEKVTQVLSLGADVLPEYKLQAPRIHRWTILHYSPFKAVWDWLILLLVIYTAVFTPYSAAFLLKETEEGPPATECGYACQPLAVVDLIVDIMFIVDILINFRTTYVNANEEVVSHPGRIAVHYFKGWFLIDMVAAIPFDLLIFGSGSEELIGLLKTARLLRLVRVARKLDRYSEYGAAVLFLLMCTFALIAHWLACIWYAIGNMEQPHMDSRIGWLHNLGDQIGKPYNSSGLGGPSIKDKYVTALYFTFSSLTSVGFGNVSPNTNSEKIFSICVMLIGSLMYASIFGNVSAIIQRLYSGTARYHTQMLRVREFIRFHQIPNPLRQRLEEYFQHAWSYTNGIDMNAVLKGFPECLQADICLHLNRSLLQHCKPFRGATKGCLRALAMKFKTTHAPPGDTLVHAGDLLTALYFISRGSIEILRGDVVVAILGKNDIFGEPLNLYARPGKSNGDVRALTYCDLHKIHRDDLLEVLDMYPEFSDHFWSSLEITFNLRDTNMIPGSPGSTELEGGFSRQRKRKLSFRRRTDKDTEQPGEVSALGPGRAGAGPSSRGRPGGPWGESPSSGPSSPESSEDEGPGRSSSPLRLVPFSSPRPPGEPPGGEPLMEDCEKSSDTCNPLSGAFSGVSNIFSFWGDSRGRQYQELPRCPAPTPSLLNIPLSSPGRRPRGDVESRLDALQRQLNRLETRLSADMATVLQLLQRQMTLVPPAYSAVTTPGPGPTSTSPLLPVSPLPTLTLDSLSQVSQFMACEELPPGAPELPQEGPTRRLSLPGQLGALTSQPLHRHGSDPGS
How it was run: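 In this thallium-flux screen, overnight-cultured U2OS cells bearing the channel are dye-loaded in darkness for an hour, rested 10 min at room temperature, and then monitored kinetically at 480/540 nm for two minutes post-stimulus.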
% is scaled to controls: 0 for no effect and ±100 for the full control effect.

CC(O)C1CCCCC1 (stereo not drawn)
inactive: outcome [1] | Potency [2] | Potency [3] | Potency [4] | Potency [5] | Potency [6] | Potency [7] | Potency [8]

O=C1[C@H](CC[C@H](O)c2ccc(F)cc2)[C@@H](c2ccc(O)cc2)N1c1ccc(F)cc1
inactive: outcome [1] | Potency [3] | max activation [10] -2.85% | Potency [11] | Potency [12]
active: Potency [2] 29.8 µM | Potency [9] 29.8 µM | Potency [13] 30.9 µM | Potency [5] 2.75 µM | Potency [6] 8.71 µM

OC(CCN1CCCCC1)(c1ccccc1)C1CCCCC1 (stereo not drawn)
inactive: outcome [1] | Potency [2] | Potency [3] | Potency [4] | max activation [10] -2.68% | Potency [11] | Potency [12] | Potency [6] | Potency [7]
active: Potency [13] 0.977 µM

CCCCCOC(=O)COc1cc(N2C(=O)C3=C(CCCC3)C2=O)c(F)cc1Cl
inactive: outcome [1] | Potency [2] | Potency [3] | Potency [4]
active: Potency [13] 25.2 µM | Potency [5] 25.2 µM | Potency [6] 5.64 µM | Potency [7] 31.7 µM | Potency [8] 6.33 µM

Cc1ccccc1N=Nc1ccc(N=Nc2c(O)ccc3ccccc23)c(C)c1
active: Potency [2] 13.3 µM | Potency [11] 7.94 µM | Potency [5] 34.7 µM | Potency [7] 13.8 µM
inactive: outcome [1] | Potency [3] | Potency [9] | max activation [10] 6.7% | Potency [12] | Potency [13] | Potency [14] | Potency [8]

CCN(CC)CCNC(C(=O)OCCC(C)C)c1ccccc1 (stereo not drawn)
inactive: outcome [1] | Potency [2] | Potency [3] | Potency [4] | max activation [10] -0.588% | Potency [5] | Potency [6] | Potency [7]
active: Potency [13] 1.74 µM

CC(C(=O)O)c1ccc(-c2ccccc2)c(F)c1 (stereo not drawn)
inactive: outcome [1] | Potency [2] | Potency [3] | Potency [4] | max activation [10] -4.66% | Potency [11] | Potency [12] | Potency [5] | Potency [14] | Potency [8]
active: Potency [6] 25.2 µM

CC(=O)[C@@]1(O)CC[C@H]2[C@@H]3C[C@H](C)C4=CC(=O)CC[C@]4(C)[C@H]3CC[C@@]21C
active: Potency [13] 34.7 µM | Potency [5] 1.95 µM
inactive: outcome [1] | Potency [2] | Potency [3] | Potency [4] | Potency [7] | Potency [14] | Potency [8]

O=C(c1ccc(O)cc1)c1ccc(O)cc1
inactive: outcome [1] | Potency [2] | Potency [3] | Potency [4] | Potency [6] | Potency [14]
active: Potency [5] 39.9 µM | Potency [7] 39.9 µM

O=C=NC1CCC(CC2CCC(N=C=O)CC2)CC1 (stereo not drawn)
inactive: outcome [1] | Potency [2] | Potency [3] | Potency [4] | Potency [14]
active: Potency [13] 35.6 µM | Potency [5] 79.6 µM | Potency [7] 44.8 µM | Potency [8] 3.99 µM

CC(C)=CCCC(C)CC=O (stereo not drawn)
inactive: outcome [1] | Potency [2] | Potency [3] | Potency [4] | Potency [14]

CC[C@@H]1C[C@H](N(Cc2cc(C(F)(F)F)cc(C(F)(F)F)c2)C(C)=O)c2cc(C(F)(F)F)ccc2N1C(=O)OC(C)C
active: Potency [8] 0.894 µM
inactive: outcome [1] | Potency [2] | Potency [3] | Potency [4] | Potency [13] | Potency [5]

c1ccc(-c2nc[nH]c2-c2ccccc2)cc1
active: Potency [7] 8.12 µM
inactive: outcome [1] | Potency [2] | Potency [3] | Potency [4] | Potency [11] | Potency [12] | Potency [14]

CC(=O)/C=C/C1C(C)=CCCC1(C)C (stereo not drawn)
inactive: outcome [1] | Potency [2] | Potency [3] | Potency [4] | Potency [13] | Potency [6] | Potency [7] | Potency [14] | Potency [8]

Cc1ccc(O)c([C@H](CCN(C(C)C)C(C)C)c2ccccc2)c1
inactive: outcome [1] | Potency [2] | Potency [3] | max activation [10] 2.91% | Potency [7]
active: Potency [13] 3.09 µM | Potency [5] 24.5 µM

CCCCOc1cc(C(=O)OCCN(CC)CC)ccc1N
inactive: outcome [1] | Potency [2] | Potency [4] | max activation [10] -4.73% | Potency [8]

C1=Cc2ccccc2C1
active: Potency [5] 39.9 µM
inactive: outcome [1] | Potency [2] | Potency [4] | Potency [9] | Potency [14] | Potency [8]
